Laboratory results taken from PubChem BioAssay (NCATS).
Inconclusive results are not listed. Activity calls are given as the source filed them. Unless noted, the call rests on the fitted dose curve; in most records, active means well fitted curve in either direction with a large enough effect (not every such curve was filed as active); inconclusive means small, poorly fitted or top-dose-only effect, or another doubt; inactive means flat fitted curve, though single readings scatter.

Assays:
[1] = target: Lysosomal acid glucosylceramidase (Homo sapiens) (UniProt P04062); assay: Glucocerebrosidase-p2 (AID 348; in the data active means potency below about 10 µM; further: potency means the concentration at half of the fitted maximal effect); details: purified GBA, blue fluorogenic substrate, 40 min
How it was run: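 Normal human glucocerebrosidase (0.2 nM) with blue fluorogenic substrate (80 uM final) in citrate/phosphate pH 5.9 with 10mM sodium taurocholate, 0.01% tween-20; 40 min RT, NaOH/glycine stop; fluorescence Ex 365/Em 440; AC50 from a titration from 0.6 nM upwards.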

[2] = AP1 Signaling Pathway (AID 357); details: ME-180 AP-1-bla reporter, EGF-induced, beta-lactamase ratio, 5 h; at 7.69 µM (top of the series) unless noted;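 further: ME-180 reporter cells stimulated with EGF at its EC50 level; on the % scale 0 is the no-effect control and ±100 the full control effect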
How it was run: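 Beta-lactamase reporter under AP-1 response element, ME-180 background. Stimulus: EC50 EGF. Compound exposure 5 h, 37 °C. Detection: CCF4, 2.5 h RT, 460/530 nm. Values: AC50 from titration.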

[3] = target: Cytochrome P450 1A2 (Homo sapiens) (UniProt P05177); assay: p450-cyp1a2 (AID 410; calls by dose curve; further: potency means the concentration at half of the fitted maximal effect;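 on activity change, negative = inhibition: -100% = full effect of reference inhibitor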); details: recombinant CYP1A2, luciferin-ME demethylation, luminescence; series mostly up to 57 µM
How it was run: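 Luminescent demethylation readout: Luciferin-ME (100uM, equal to Km) turned over by 20nM CYP1A2 for 60 min at room temperature after NADPH regeneration addition, following 10 min compound preincubation. Normalization used 57 uM furafylline as full inhibition.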

[4] = NFAT Signaling Pathway (AID 444); details: Jurkat NFAT-bla M1, carbachol, beta-lactamase ratio, 5 h; at 7.69 µM (top of the series) unless noted;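 further: carbachol stimulus at about its EC50 of 1 µM final; on the % scale 0 is the no-effect control and ±100 the full control effect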
How it was run: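 Jurkat cells carrying an NFAT-driven β-lactamase reporter and co-transfected muscarinic M1 receptor were treated with compound plus carbachol (1 uM final, an EC50 level) for 5 h at 37 °C. CCF4 loading followed for 1 h at RT; 460/530 nm ratio gave %activity.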

[5] = Stat Signaling Pathway (AID 446); details: ME-180 SIE beta-lactamase reporter, IL-6 stimulated, 5 h; at 7.69 µM (top of the series) unless noted;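 further: ME-180 cervical cancer cells given 40 pM IL-6 alongside compound; SIE-controlled beta-lactamase reporter measured as 460/530 nm FRET emission ratio; on the % scale 0 is the no-effect control and ±100 the full control effect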
How it was run: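 FRET read-out (405 nm excitation, 460/530 nm emission) of a beta-lactamase reporter under a STAT-inducible element in ME-180 cervical carcinoma cells. Cells with compound receive 40 pM IL-6 for 5 h. Values are normalised to AC90 stimulation and AC90 JAK-inhibitor controls.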

[6] = target: Glucocorticoid receptor (Homo sapiens) (UniProt P04150); assay: GR-EFC Redistribution (AID 451; calls by dose curve; further: potency means the concentration at half of the fitted maximal effect); details: CHO-K1 GR-EFC translocation, beta-gal luminescence, 2 h
How it was run: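 CHO-K1 cells stably expressing nuclear-localized β-gal enzyme acceptor and GR fused C-terminally to the enzyme donor fragment; ligand-driven nuclear translocation restores β-gal by complementation. Compounds titrated up to 46 uM final, 2 h at 37 °C; luminescence read.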

[7] = target: Mitogen-activated protein kinase 10 (Mus musculus) (UniProt Q61831); assay: JNK3 AlphaScreen Assay (AID 530); details: JNK3 lysate, c-Jun phosphorylation; series mostly up to 57.1 µM;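 further: kinase came from lysate of stimulated human HepG2 cells; signal reports phosphorylation of biotinylated GST-cJun 1-79 at Ser73 with 10 µM ATP; on the % scale 0 is the no-effect control and ±100 the full control effect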
How it was run: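 Phosphorylation of biotinylated GST-cJun(1-79) at Ser73 is measured by AlphaScreen proximity luminescence. Enzyme is JNK3 in HepG2 lysates activated with interleukin-1beta and tumor necrosis factor alpha; ATP is 10 uM final.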

[8] = target: 3',5'-cyclic-AMP phosphodiesterase 4B (Homo sapiens) (UniProt Q07343); assay: qHTS Assay for Inhibitors of PDE-IV (AID 607; active means well fitted activation curve with a large enough effect in the main read-out, with a control signal flat, not every such curve was filed as active; further: % of control where 0% means no effect); details: HEK293 ACTOne CNG channel cells, membrane potential fluorescence; series mostly up to 22.9 µM
How it was run: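 Cell-based read-out of cAMP via a modified cyclic nucleotide-gated channel and membrane potential dye (535/590 nm) in HEK293 cells expressing PDE4 endogenously. Compounds tested up to 22.9 uM final; 100 uM RO 20-1724 reference.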

[9] = target: Cytochrome P450 3A4 (Homo sapiens) (UniProt P08684); assay: qHTS Assay for Inhibitors and Substrates of Cytochrome P450 3A4 (AID 884; active means well fitted curve in the direction sought with a large enough effect; an effect the other way counts as inactive or inconclusive; further: nearly all actives have a fitted effect of over 50% in size; further: potency means the concentration at half of the fitted maximal effect); details: recombinant CYP3A4, Luciferin-PPXE luminescence; series mostly up to 57.1 µM
How it was run: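 Luminescent readout of luciferin produced by CYP3A4 (20 nM) dealkylation of Luciferin-PPXE, 25 uM (its KM). NADPH-driven reaction ran 60 min at RT after 10 min compound preincubation; data scaled to 57 uM ketoconazole as 100% inhibition.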

[10] = target: Cytochrome P450 3A4 (Homo sapiens) (UniProt P08684); assay: qHTS Assay for Activators of Cytochrome P450 3A4 (AID 885; active means well fitted curve in the direction sought with a large enough effect; an effect the other way counts as inactive or inconclusive; further: nearly all actives have a fitted effect of over 65% in size; further: potency means the concentration at half of the fitted maximal effect); details: recombinant CYP3A4, Luciferin-PPXE luminescence, 60 min; series mostly up to 57.1 µM
How it was run: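 Luminescent readout of luciferin formed from 25 uM Luciferin-PPXE (KM level) by 20 nM CYP3A4 in 200 mM KPO4, with 60 min NADPH-driven reaction at room temperature after 10 min compound exposure. Ketoconazole (57 uM) defined 100% inhibition.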

[11] = qHTS Assay for Lipid Storage Modulators (AID 1519; calls by dose curve); details: Drosophila S3 cells, BODIPY lipid droplet/cell ratio, laser cytometry, cells loaded with oleic acid; for activity change, negative = inhibition: at 57.5 µM (top of the series)
How it was run: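 Cells seeded at 5,000 per well were treated with compounds over a concentration series and loaded with oleic acid (400 uM, as added). Lipid droplet fluorescence (488 nm excitation, 500-530 nm channel) was read by laser-scanning cytometry and normalized to 20 uM Triacsin C.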

[12] = Primary qHTS for small molecule stabilizers of the endoplasmic reticulum resident proteome: Secreted ER Calcium Modulated Protein (SERCaMP) assay (AID 1508630; active means well fitted curve in the direction sought with a large enough effect; an effect the other way counts as inactive or inconclusive; further: on the % scale 0 is the no-effect control and ±100 the full control effect); details: SH-SY5Y GLuc-SERCaMP (Gaussia luciferase released on ER calcium loss) secretion, thapsigargin, luminescence; series mostly up to 38.4 µM
How it was run: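 The SH-SY5Y reporter protocol was run at 3 concentrations up to 38.3 uM (primary) or 11 concentrations (follow-up): 16 h compound, 100 nM thapsigargin for 4 h, then extracellular luciferase luminescence.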

[13] = target: Cytochrome P450 2D6 (Homo sapiens) (UniProt P10635); assay: qHTS Assay for Inhibitors and Substrates of Cytochrome P450 2D6 (AID 891; active means well fitted curve in the direction sought with a large enough effect; an effect the other way counts as inactive or inconclusive; further: potency means the concentration at half of the fitted maximal effect; nearly all actives have a fitted effect of over 60% in size); details: recombinant CYP2D6, luciferin-ME EGE luminescence; series mostly up to 57.1 µM
How it was run: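 Luminescent read-out of luciferin formed by 5 nM human CYP2D6 demethylating 30 uM Luciferin-ME EGE (Km level) over 60 min at room temperature after NADPH regeneration addition. Data normalized to full inhibition by 1.43 uM quinidine.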

[14] = target: Cytochrome P450 2C9 (Homo sapiens) (UniProt P11712); assay: qHTS Assay for Inhibitors and Substrates of Cytochrome P450 2C9 (AID 883; active means well fitted curve in the direction sought with a large enough effect; an effect the other way counts as inactive or inconclusive; further: potency means the concentration at half of the fitted maximal effect; nearly all actives have a fitted effect of over 60% in size); details: recombinant CYP2C9, luciferin-H luminescence, 60 min; series mostly up to 57.1 µM
How it was run: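 A luminogenic readout tracked human CYP2C9 (10nM) converting deoxyluciferin (100uM, at KM) in 25mM KPO4 during 60 min at 37C with regenerated NADPH. Values normalized to 57uM sulphaphenazole as complete inhibition.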

[15] = target: Cytochrome P450 2C19 (Homo sapiens) (UniProt P33261); assay: qHTS Assay for Inhibitors and Substrates of Cytochrome P450 2C19 (AID 899; active means well fitted curve in the direction sought with a large enough effect; an effect the other way counts as inactive or inconclusive; further: potency means the concentration at half of the fitted maximal effect; nearly all actives have a fitted effect of over 60% in size); details: recombinant CYP2C19, luciferin-H EGE luminescence; series mostly up to 57.1 µM
How it was run: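 NADPH-dependent conversion of Luciferin-H EGE (10uM, at KM) by 5nM enzyme in 50mM KPO4, 60 min at 37C following 10 min compound preincubation. Stopped with luciferin detection buffer; luminescence read after 20 min.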

[16] = qHTS Assay for Identification of Small Molecule Agonists for Hypoxia Response Element Signaling Pathway (AID 914; active means well fitted activation curve with a large enough effect in the signal ratio, with a control signal flat, not every such curve was filed as active; the % refers to the signal ratio; further: % of control where 0% means no effect); details: ME-180 (cervical carcinoma) HRE-bla reporter, beta-lactamase ratio, CoCl2, 17 h; activation: stronger effect = higher value
How it was run: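 Cells were plated overnight, pin-dosed with compound in a titration series, co-stimulated with EC50 CoCl2 and incubated 17 hours at 37 degrees Celsius. CCF4 substrate was then loaded, and AC50 values came from the 460nm/530nm ratio.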

[17] = measured here: cell count channel max response
[18] = measured here: lipid channel max response

Cytochrome P450 3A4 (Homo sapiens), sequence (P08684 whole entry, looked up): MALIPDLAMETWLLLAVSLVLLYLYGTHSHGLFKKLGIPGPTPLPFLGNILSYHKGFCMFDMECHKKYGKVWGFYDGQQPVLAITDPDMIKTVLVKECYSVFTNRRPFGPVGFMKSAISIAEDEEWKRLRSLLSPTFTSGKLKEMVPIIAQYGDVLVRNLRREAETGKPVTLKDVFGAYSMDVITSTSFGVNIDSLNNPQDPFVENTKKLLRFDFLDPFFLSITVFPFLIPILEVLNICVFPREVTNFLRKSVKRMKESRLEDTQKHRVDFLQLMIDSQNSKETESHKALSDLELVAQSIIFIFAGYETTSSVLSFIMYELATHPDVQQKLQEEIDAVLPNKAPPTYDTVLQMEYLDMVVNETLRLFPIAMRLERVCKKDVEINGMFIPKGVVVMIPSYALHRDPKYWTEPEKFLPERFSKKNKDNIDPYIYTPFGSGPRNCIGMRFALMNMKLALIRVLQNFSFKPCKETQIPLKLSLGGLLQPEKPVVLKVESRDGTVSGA
Cytochrome P450 1A2 (Homo sapiens), sequence (P05177 whole entry, looked up): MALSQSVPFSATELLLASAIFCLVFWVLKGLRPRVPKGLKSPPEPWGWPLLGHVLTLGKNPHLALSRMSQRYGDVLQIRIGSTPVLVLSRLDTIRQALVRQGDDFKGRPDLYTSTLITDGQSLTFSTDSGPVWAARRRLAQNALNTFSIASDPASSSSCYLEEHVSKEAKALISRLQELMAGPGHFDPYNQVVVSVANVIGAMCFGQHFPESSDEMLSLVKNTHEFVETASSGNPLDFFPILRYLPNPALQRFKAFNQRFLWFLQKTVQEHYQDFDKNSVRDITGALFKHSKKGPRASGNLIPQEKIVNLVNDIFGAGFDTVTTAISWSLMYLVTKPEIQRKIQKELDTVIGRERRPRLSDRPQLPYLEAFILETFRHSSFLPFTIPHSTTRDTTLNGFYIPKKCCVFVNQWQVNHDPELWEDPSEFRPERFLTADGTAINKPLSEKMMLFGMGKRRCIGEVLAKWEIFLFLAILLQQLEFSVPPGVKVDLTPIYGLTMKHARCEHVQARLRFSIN
Lysosomal acid glucosylceramidase (Homo sapiens), sequence (P04062 whole entry, looked up): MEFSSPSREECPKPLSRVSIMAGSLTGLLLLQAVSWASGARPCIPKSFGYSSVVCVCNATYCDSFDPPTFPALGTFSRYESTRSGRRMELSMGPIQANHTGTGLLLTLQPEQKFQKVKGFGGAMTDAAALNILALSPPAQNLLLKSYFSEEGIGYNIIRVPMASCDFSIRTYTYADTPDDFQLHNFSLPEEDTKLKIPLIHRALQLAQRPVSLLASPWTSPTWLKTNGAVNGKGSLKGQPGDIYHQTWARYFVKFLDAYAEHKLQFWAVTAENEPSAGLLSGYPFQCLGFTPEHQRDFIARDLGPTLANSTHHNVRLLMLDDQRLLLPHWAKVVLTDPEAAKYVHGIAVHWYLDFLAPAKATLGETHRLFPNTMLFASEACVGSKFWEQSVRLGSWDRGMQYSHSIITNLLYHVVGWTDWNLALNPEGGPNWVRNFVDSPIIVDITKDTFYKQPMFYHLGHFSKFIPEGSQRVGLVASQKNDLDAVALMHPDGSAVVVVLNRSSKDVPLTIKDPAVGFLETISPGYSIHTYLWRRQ
Glucocorticoid receptor (Homo sapiens), sequence (P04150 whole entry, looked up, the tested form may be a part): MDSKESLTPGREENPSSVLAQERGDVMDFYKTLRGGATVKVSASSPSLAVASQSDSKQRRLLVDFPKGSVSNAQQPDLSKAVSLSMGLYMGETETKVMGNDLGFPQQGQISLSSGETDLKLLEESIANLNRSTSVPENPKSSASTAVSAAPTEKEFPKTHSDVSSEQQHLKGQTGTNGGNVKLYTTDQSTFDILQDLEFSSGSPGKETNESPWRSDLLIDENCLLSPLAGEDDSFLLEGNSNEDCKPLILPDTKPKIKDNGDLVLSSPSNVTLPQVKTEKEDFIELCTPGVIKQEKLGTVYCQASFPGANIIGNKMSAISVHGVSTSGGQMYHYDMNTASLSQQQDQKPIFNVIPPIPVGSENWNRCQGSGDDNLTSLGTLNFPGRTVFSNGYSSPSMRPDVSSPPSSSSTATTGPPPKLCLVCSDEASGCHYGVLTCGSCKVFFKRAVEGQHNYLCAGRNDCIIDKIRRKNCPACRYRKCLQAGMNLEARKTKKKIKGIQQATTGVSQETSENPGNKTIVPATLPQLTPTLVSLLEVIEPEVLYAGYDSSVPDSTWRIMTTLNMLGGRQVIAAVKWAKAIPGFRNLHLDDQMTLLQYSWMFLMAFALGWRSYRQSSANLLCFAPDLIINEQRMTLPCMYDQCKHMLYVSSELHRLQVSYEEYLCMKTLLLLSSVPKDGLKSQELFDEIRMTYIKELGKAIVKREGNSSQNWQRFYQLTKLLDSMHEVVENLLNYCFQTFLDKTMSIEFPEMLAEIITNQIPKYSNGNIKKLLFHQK
3',5'-cyclic-AMP phosphodiesterase 4B (Homo sapiens), sequence (Q07343 whole entry, looked up): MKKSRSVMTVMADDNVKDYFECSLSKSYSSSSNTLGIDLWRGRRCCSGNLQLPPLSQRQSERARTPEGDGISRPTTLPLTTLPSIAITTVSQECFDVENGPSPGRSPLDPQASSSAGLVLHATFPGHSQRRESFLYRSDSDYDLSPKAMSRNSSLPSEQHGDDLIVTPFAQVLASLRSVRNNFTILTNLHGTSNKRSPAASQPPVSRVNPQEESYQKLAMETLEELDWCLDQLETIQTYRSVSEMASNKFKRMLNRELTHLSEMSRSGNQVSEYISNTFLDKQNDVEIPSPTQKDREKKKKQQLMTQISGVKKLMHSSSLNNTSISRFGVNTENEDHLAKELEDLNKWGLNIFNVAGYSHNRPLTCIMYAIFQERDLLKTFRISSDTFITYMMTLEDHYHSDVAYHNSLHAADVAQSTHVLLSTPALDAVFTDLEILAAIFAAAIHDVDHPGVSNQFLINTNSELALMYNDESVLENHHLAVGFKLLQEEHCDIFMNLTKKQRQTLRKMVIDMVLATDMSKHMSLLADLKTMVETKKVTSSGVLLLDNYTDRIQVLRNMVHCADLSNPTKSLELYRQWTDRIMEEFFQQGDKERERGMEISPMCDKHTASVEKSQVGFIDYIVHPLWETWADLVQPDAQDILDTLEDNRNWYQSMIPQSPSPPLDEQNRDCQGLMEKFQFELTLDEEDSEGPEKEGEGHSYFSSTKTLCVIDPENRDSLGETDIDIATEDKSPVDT
Cytochrome P450 2D6 (Homo sapiens), sequence (P10635 whole entry, looked up): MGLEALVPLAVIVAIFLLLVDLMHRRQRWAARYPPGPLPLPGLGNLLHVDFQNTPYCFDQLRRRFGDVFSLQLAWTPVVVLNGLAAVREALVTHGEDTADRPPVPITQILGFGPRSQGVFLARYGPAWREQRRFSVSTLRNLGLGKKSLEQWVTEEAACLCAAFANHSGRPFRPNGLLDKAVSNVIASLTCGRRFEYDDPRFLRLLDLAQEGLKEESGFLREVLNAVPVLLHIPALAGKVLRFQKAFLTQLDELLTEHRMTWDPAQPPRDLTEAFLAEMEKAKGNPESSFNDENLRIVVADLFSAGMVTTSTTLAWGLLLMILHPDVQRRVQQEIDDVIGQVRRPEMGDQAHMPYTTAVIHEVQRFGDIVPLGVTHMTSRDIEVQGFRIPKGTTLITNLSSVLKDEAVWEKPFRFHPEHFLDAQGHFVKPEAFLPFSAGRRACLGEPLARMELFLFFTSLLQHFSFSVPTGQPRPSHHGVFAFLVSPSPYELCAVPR
Cytochrome P450 2C19 (Homo sapiens), sequence (P33261 whole entry, looked up): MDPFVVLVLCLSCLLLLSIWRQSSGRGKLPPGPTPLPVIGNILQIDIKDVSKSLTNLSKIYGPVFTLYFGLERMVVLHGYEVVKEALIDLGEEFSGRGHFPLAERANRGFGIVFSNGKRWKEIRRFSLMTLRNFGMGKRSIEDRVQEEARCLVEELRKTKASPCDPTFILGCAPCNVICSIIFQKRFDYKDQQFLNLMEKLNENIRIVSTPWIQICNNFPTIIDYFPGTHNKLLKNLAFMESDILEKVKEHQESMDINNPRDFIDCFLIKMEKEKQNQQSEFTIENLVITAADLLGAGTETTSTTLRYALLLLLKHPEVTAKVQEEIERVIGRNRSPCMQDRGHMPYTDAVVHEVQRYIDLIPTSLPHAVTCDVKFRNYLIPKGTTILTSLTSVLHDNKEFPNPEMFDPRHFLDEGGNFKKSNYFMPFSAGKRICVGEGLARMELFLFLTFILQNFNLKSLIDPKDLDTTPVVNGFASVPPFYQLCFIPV
Cytochrome P450 2C9 (Homo sapiens), sequence (P11712 whole entry, looked up): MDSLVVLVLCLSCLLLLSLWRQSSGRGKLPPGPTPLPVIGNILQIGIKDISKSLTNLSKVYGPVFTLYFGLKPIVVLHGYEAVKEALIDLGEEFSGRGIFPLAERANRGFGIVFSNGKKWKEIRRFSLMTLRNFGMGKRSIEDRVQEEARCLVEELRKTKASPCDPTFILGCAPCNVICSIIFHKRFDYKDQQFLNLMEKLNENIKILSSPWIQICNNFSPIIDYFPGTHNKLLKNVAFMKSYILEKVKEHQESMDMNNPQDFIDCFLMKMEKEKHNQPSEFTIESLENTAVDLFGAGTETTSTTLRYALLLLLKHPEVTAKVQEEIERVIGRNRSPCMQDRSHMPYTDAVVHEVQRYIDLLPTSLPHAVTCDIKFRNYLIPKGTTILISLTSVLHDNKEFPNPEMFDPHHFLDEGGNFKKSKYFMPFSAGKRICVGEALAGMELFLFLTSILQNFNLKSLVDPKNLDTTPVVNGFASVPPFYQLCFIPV

With `COC(=O)N1CCC2(CC1)CN(c1ccccn1)C2` the Potency [1] was > 11.4 µM (inactive), the activity change, negative = inhibition [2] was -6.58% (inactive) and the Potency [3] was “inactive”. The activity change, negative = inhibition [4] was -21.4% (inactive), the activity, negative = inhibition [5] was 9.9% (inactive) and the Potency [6] was > 46 µM (inactive). For the same compound, the outcome [7] was “inactive”, the Potency [8] was “inactive” and the Potency [9] was “inactive”. The Potency [10] was 25.1 µM (active), the activity change, negative = inhibition [11] was 1.4% (inactive) and the max response [11, 17] was 2.42%. For the same compound, the max response [11, 18] was 5.09% and the Potency [12] was “inactive”.
With `COC(=O)N1CCC2(CC1)CN(C(c1ccccc1)c1ccccc1)C2` the Potency [1] was > 11.4 µM (inactive), the activity change, negative = inhibition [2] was 3.69% (inactive) and the Potency [3] was “inactive”. For the same compound, the activity change, negative = inhibition [4] was -16.9% (inactive), the activity, negative = inhibition [5] was 5.28% (inactive) and the Potency [6] was > 46 µM (inactive). For the same compound, the outcome [7] was “inactive”, the Potency [8] was “inactive” and the Potency [9] was “inactive”. For the same compound, the Potency [13] was 0.794 µM (active), the activity change, negative = inhibition [11] was -2.77% (inactive) and the max response [11, 17] was 5.36%. The max response [11, 18] was 5.91% and the Potency [12] was “inactive”.
With `Cn1cccc1C(=O)N1CCC[C@@]2(CCN(c3ccccn3)C2)C1` the Potency [1] was > 11.4 µM (inactive), the activity change, negative = inhibition [2] was 0.459% (inactive) and the Potency [3] was 31.6 µM (active). The activity change, negative = inhibition [4] was -3.64% (inactive), the activity, negative = inhibition [5] was -2.5% (inactive) and the Potency [6] was > 46 µM (inactive). The outcome [7] was “inactive”, the Potency [8] was “inactive” and the Potency [10] was “inactive”. For the same compound, the activity change, negative = inhibition [11] was 4.31% (inactive), the max response [11, 17] was 20% and the max response [11, 18] was 28%. The Potency [12] was “inactive”.
With `N#Cc1cccc(NC(=O)N2CC[C@@]3(CCCN(C(=O)c4ccncc4)C3)C2)c1` the Potency [1] was > 11.4 µM (inactive), the activity change, negative = inhibition [2] was -19.8% (inactive) and the Potency [3] was “inactive”. The activity change, negative = inhibition [4] was 1.61% (inactive), the activity, negative = inhibition [5] was 4.09% (inactive) and the Potency [6] was > 46 µM (inactive). The outcome [7] was “inactive”, the Potency [8] was “inactive” and the Potency [10] was “inactive”. For the same compound, the activity change, negative = inhibition [11] was 1.67% (inactive), the max response [11, 17] was 17.2% and the max response [11, 18] was 21.1%. The Potency [12] was “inactive”.
In the case of `CS(=O)(=O)N1CCC2(CCCN(c3ccncc3)C2)CC1`, the Potency [1] was > 11.4 µM (inactive), the activity change, negative = inhibition [2] was 10.1% (inactive) and the Potency [3] was “inactive”. The activity change, negative = inhibition [4] was -14.2% (inactive), the activity, negative = inhibition [5] was -2.99% (inactive) and the Potency [6] was > 46 µM (inactive). For the same compound, the outcome [7] was “inactive”, the Potency [8] was “inactive” and the Potency [14] was 0.0794 µM (active). The Potency [15] was 1.26 µM (active), the activation [16] was 20.8% (inactive) and the activity change, negative = inhibition [11] was 4.5% (inactive). For the same compound, the max response [11, 17] was 17.1%, the max response [11, 18] was 26.8% and the Potency [12] was “inactive”.
In the case of `O=C(c1cccc(F)c1)N1CCC[C@@]2(CCN(c3ccncc3)C2)C1`, the Potency [1] was > 11.4 µM (inactive), the activity change, negative = inhibition [2] was -0.222% (inactive) and the Potency [3] was “inactive”. For the same compound, the activity change, negative = inhibition [4] was -14.9% (inactive), the activity, negative = inhibition [5] was -5.12% (inactive) and the Potency [6] was > 46 µM (inactive). For the same compound, the outcome [7] was “inactive”, the Potency [8] was “inactive” and the Potency [9] was 0.316 µM (active). The Potency [10] was “inactive”, the activity change, negative = inhibition [11] was 6.94% (inactive) and the max response [11, 17] was 20%. For the same compound, the max response [11, 18] was 29.4% and the Potency [12] was “inactive”.
For `COC(=O)N1CCC2(CC1)CCN(c1ccccc1)CC2`, the Potency [1] was > 11.4 µM (inactive), the activity change, negative = inhibition [2] was 8.46% (inactive) and the Potency [3] was “inactive”. The activity change, negative = inhibition [4] was 7.28% (inactive), the activity, negative = inhibition [5] was 7.52% (inactive) and the Potency [6] was > 46 µM (inactive). The outcome [7] was “inactive”, the Potency [8] was “inactive” and the Potency [9] was “inactive”. The activation [16] was 0.0011% (inactive), the activity change, negative = inhibition [11] was 0.493% (inactive) and the max response [11, 17] was 3.31%. The max response [11, 18] was 7.38% and the Potency [12] was “inactive”.
